Out of some 200,000 compounds screened, about 4,500 (2.2%) were called active. Not shown: some 12% with an inconclusive outcome. For the sample, actives were picked, then their nearest neighbours and some compounds at random. Unmarked numbers belong to inactive results. Calls follow the shape of the dose curve; as a rule, active = well fitted inhibition curve with a large enough effect; inconclusive = small, poorly fitted or top-dose-only effect, or effect the other way; inactive = flat fitted curve, though single readings scatter.
Potency is read from the fitted curve at half-maximal effect.

For this test, the target named is Cruzipain (Trypanosoma cruzi) (UniProt P25779). Briefly: qHTS Assay for Promiscuous and Specific Inhibitors of Cruzain (without detergent). Also: nearly all actives have a fitted effect of over 40% in size.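 As to max response, negative = inhibition: plate controls were enzyme without inhibitor for no effect and buffer without enzyme for full effect.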 The settings on record: purified cruzain, Z-FR-AMC fluorescence, no detergent. An outline of the steps: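 Purified cruzain at 1.5 nM, pre-incubated 15 min with compound at room temperature in 100 mM sodium acetate pH 5.5, 5 mM DTT, 0.00005% Triton X-100. Reaction started with 2 uM Z-FR-AMC; AMC fluorescence increase over 60 s gives rate.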
Cruzipain (Trypanosoma cruzi), sequence (P25779 123-467 limits assumed): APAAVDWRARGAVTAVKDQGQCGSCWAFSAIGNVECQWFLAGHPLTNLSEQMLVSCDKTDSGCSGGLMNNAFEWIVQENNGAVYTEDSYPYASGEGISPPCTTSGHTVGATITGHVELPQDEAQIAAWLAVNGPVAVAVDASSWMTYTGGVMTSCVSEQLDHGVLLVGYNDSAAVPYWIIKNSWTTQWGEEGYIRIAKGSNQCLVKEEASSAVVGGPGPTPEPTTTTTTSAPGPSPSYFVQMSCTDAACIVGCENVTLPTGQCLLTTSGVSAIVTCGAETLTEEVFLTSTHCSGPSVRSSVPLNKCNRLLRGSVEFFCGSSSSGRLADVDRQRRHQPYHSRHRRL
On the technique in general: In qHTS, concentration-response curves come from the screen itself.
As for `COc1ccc(NC(=S)NCc2cccs2)c(OC)c1`, the max response, negative = inhibition is 1.46%.

Consider `Cn1cc(/C=C/c2nc3ccccc3c(=O)n2-c2ccccc2)c2ccccc21`, for which the max response, negative = inhibition is 10.3%.

In the case of `CCCCC(=O)Nc1nc(C)c(-c2csc(Nc3ccc(Cl)cc3)n2)s1`, the Potency is 7.94 µM (active).

On to `CCOC(=O)c1ccc(COC(=O)c2cc(=O)[nH]c3ccccc23)o1`, for which the max response, negative = inhibition was -5.71%.

Turning to `COc1ccc(-c2cc(NCc3ccc(F)cc3)n3cnnc3n2)cc1`, the max response, negative = inhibition was 6.65%.

Turning to `CCOc1ccc(NC(=O)CSc2nc3ccccc3c(=O)n2Cc2cccs2)cc1`, the max response, negative = inhibition is -21.1%.

In the case of `COc1ccc(CCNC(=O)CCCCn2c(=O)c3ccccc3n(Cc3ccccc3)c2=O)cc1OC`, the max response, negative = inhibition was -0.815%.

As to `Cc1cc(NS(=O)(=O)c2ccc(NC(=O)c3ccccc3C)cc2)nc(C)n1`, the max response, negative = inhibition is 11.3%.

Consider `CCOc1ccc2nc(Cl)c(C3CC(c4ccccc4)=NN3C(=O)c3cccs3)cc2c1` (centres undefined), for which the Potency is 7.94 µM (active).

`Cc1cccc(C(=O)N2CCc3cc(CNC(=O)Cc4ccc(F)cc4)ccc32)c1`: the max response, negative = inhibition is -5.89%.

As for `CC(=O)Nc1ccc(NC(=O)CCCc2nc(-c3ccc(C(C)(C)C)cc3)no2)cc1`, the max response, negative = inhibition was -10.5%.

As for `COc1ccc(Cn2ccnc2SCC(=O)NCc2ccco2)cc1`, the max response, negative = inhibition was -5.79%.

Consider `C=CCNC(=S)N/N=C/c1ccc(OCc2ccccc2)cc1`, for which the max response, negative = inhibition was -2.25%.

For `CN(Cc1ccccc1)C(=O)c1cn(C)c2ccc(S(=O)(=O)N(C)C3CCCCC3)cc2c1=O`, the max response, negative = inhibition was 5.7%.

Regarding `Cc1ccc(Cn2cc(CCC(=O)NCc3ccc(OC(C)C)cc3)c3ccccc32)cc1`, the max response, negative = inhibition was 6.72%.

Consider `COC(=O)c1cn(-c2ccccc2)nc1-c1cccnc1`, for which the max response, negative = inhibition is 10.9%.

For the compound `COc1ccc(C(=O)Nc2nc(-c3ccc(OC)cc3)c(-c3ccc([N+](=O)[O-])cc3)s2)cc1`, the Potency was 7.94 µM (active).

For `Cc1nn(C)c2c1c(C(F)(F)F)cc(=O)n2C(C)C(=O)NCc1ccc(Cl)cc1` (centres undefined), the max response, negative = inhibition was -3.11%.

`Cc1ccc(NC(=O)CSc2nnc3[nH]c(=O)cc(C)n23)cc1Cl`: the max response, negative = inhibition was -3.39%.

Regarding `Cc1ccc(CCNC(=O)C2CCN(c3nnc(-n4cccc4CNc4ccc(C)cc4)s3)CC2)cc1`, the max response, negative = inhibition is -8.42%.

As for `CC(=C1C(=O)c2ccccc2C1=O)N1CCN(c2ccccn2)CC1`, the max response, negative = inhibition is -6.99%.

Take `Cc1cccc(N=C2NC(=O)/C(=C/c3cn(C)c4ccccc34)S2)c1`: the Potency was 31.6 µM (active).

In the case of `CCOC(=O)c1cc2c(=O)n3ccccc3nc2n(CCCOC)c1=NC(=O)C(C)Oc1ccccc1` (centres undefined), the max response, negative = inhibition was -4.02%.

As to `CCOC(=O)c1sc(=S)n(-c2cccc(OC)c2)c1N`, the max response, negative = inhibition is -7.85%.

As to `O=C(COC(=O)CCc1c[nH]c(=O)[nH]1)Nc1ccccc1Cl`, the max response, negative = inhibition was -19.9%.

With `COc1ccc(OC)c(C2C3=C(N=c4s/c(=C\c5cccc(O)c5)c(=O)n42)c2ccccc2CC3)c1` (centres undefined), the Potency is 3.16 µM (active).

With `O=C(c1ccc(Br)cc1)N(Cc1cccs1)c1ccc(F)cc1`, the max response, negative = inhibition was 11.6%.

With `COC(=O)c1ccccc1NC(=O)c1cnn(-c2ccc(F)cc2)c1-n1cccc1`, the max response, negative = inhibition was 3.91%.

In the case of `CCCc1nc2ccccc2c(C(=O)OCC(=O)c2ccc3c(c2)NC(=O)CO3)c1CC`, the max response, negative = inhibition is -2.97%.

As for `COc1ccc2ncc3c(-c4ccc(C)c(C)c4)nn(CC(=O)NC4CCCC4)c3c2c1`, the max response, negative = inhibition was 1.87%.

For `O=c1cc(Cn2nnc(-c3ccc(Cl)cc3)n2)nc2sccn12`, the max response, negative = inhibition is 0.777%.

Consider `COc1cccc(OCCn2c(-c3ccc(Br)cc3)nc3ccccc3c2=O)c1`, for which the max response, negative = inhibition was -14.8%.

With `Cc1ccc(CCC(=O)Nc2ncc(Cc3cc(Cl)ccc3Cl)s2)o1`, the Potency is 25.1 µM (active).

For the compound `Cc1ccc(-n2c(C)cc(/C=N/Nc3ccc([N+](=O)[O-])cn3)c2C)c(C)c1`, the Potency is 3.98 µM (active).

In the case of `COc1cccc(NC(=S)NCCCN2CCOCC2)c1`, the max response, negative = inhibition was 9.47%.

`Cc1ccc(C(=O)Nc2nnc(-c3cccs3)s2)cc1C`: the Potency is 15.8 µM (active).

`CCOC(=O)c1[nH]c(C)c(CCC(=O)N2CCN(c3ccccc3)CC2)c1C`: the max response, negative = inhibition is 6.86%.

`O=C(Nc1c2c(nc3ccccc13)CCCC2)c1ccccc1Br`: the max response, negative = inhibition was 6.61%.

`Cc1ccc2c(c1)N(C(=O)Nc1ccc(Br)cc1F)CCO2`: the max response, negative = inhibition was 5.17%.

As for `O=C(CSc1nc2ccccc2o1)N1CCN(c2ccc(Cl)cc2)CC1`, the Potency is 10 µM (active).

In the case of `N/C(=N\c1nc2ccccc2o1)NC(=O)C(Cc1ccccc1)N1C(=O)c2ccccc2C1=O` (centres undefined), the Potency is 25.1 µM (active).

Regarding `Nc1ccc(C(=O)OCC(=O)NC2CCCc3ccccc32)cc1[N+](=O)[O-]` (centres undefined), the max response, negative = inhibition is -1.06%.

`Cc1nn2c(=O)cc(COC(=O)CNC(=O)c3ccc(F)cc3)nc2s1`: the max response, negative = inhibition is -12.1%.

As for `O=C1CSC2(C(=O)N(Cc3ccccc3)c3ccccc32)N1c1cccc(F)c1` (centres undefined), the max response, negative = inhibition is 2.62%.

Take `O=C(c1ccc(Cl)cc1)c1cnc(Nc2ccccc2)s1`: the Potency is 15.8 µM (active).

For the compound `CCc1ccc2c(c1)C1(NN=C(c3ccccc3)S1)C(=O)N2` (centres undefined), the max response, negative = inhibition is -24.1%.

Take `Oc1ccc(-c2nc3ccc(Cl)cn3c2Nc2ccc3c(c2)OCO3)cc1`: the max response, negative = inhibition is -3.92%.

Consider `COC(=O)c1sccc1NC(=O)c1cc(OC)c(OC)c(OC)c1`, for which the max response, negative = inhibition was 13.7%.

Turning to `Cc1ccc(S(=O)(=O)N(Cc2nc(-c3ccc(Cl)cc3)no2)C2CCCCC2)cc1`, the max response, negative = inhibition was -17.5%.

Regarding `COc1ccc(C(=O)Nc2onc3c2CCCC3)cc1`, the max response, negative = inhibition is -6.11%.

As for `COc1c(Cl)cc(Cl)cc1C(=O)Nc1cccc2cccnc12`, the max response, negative = inhibition is -4.23%.

For the compound `COc1cccc(NC(=O)C(Sc2nc3ccccc3c(=O)n2CC(C)C)c2ccccc2)c1` (centres undefined), the Potency was 5.01 µM (active).

Regarding `Cc1cc(C)cc(NC(=O)Cn2c(=O)c3ccccc3n3nncc23)c1`, the max response, negative = inhibition was 4.51%.

For `COc1ccc(S(=O)(=O)N2CCN(c3ncnc4c(-c5ccccc5)nsc34)CC2)cc1`, the Potency was 20 µM (active).

On to `COc1ccc(NC(=O)Cn2nnc(C(=O)NCCc3ccc(OC)c(OC)c3)c2N)cc1`, for which the max response, negative = inhibition was 28.4%.

As for `CCCNC(=O)CCC(=O)N1Cc2ccccc2Oc2ncccc21`, the max response, negative = inhibition is -4.94%.

With `Cc1cc(C(=O)OCC(=O)N2c3ccccc3NC(=O)C2(C)C)c(C)n1-c1ccccc1`, the max response, negative = inhibition is -5.2%.

Take `O=C(COc1ccccc1F)NNC(=O)c1ccc(N2CCCCC2)c([N+](=O)[O-])c1`: the max response, negative = inhibition is -11.1%.

In the case of `CCn1c(=O)cc(OCC(=O)Nc2cc(Cl)c(OC)cc2OC)c2ccccc21`, the max response, negative = inhibition is 0.57%.

As for `O=C(Cn1ncn2nc(-c3cccs3)cc2c1=O)NCc1cccc(Br)c1`, the max response, negative = inhibition was -9.74%.

Regarding `COc1cc(NC(=O)c2nn(-c3ccc(C)cc3)c(=O)c3c2c2ccccc2n3C)cc(OC)c1OC`, the max response, negative = inhibition was -21.7%.

Regarding `COc1ccc(Cl)cc1NC(=O)CCC(=O)c1ccc(C)cc1`, the max response, negative = inhibition is 4.58%.

As to `COC(=O)Cc1ccc(NC(=S)NCc2ccc(Cl)cc2)cc1`, the max response, negative = inhibition is -2.73%.

For `COc1ccc(CNC(=O)c2cc3c(s2)-c2ccccc2OC3)cc1`, the max response, negative = inhibition is 16.2%.

`Cc1ccc(C)n1-c1nnc(N2CCC(C(=O)NCc3ccc(F)cc3)CC2)s1`: the max response, negative = inhibition is 5.22%.

For `FC(F)(F)c1cc(-c2cccs2)nc(NCc2ccco2)n1`, the max response, negative = inhibition is -1.04%.

Turning to `CCOC(=O)c1ccc(-c2ccc(/C=C(\C#N)C(=O)Nc3ccc(OCC)cc3)o2)cc1`, the max response, negative = inhibition is -8.32%.

On to `c1ccc(CSc2ncnc3c2sc2nc(N4CCOCC4)c4c(c23)CCCC4)cc1`, for which the Potency was 3.16 µM (active).

For the compound `CCn1cc(C(=O)NCc2ccc(C)cc2)c(=O)c2cc(S(=O)(=O)N3CCc4ccccc4C3)ccc21`, the max response, negative = inhibition was -8.13%.

For the compound `COc1ccc(CNC(=O)c2cc3cccc(OC)c3oc2=O)cc1`, the max response, negative = inhibition is -1.78%.

As for `Cc1ccc(-c2csc(NC(=O)c3cccs3)n2)cc1`, the max response, negative = inhibition is 7.26%.

In the case of `O=C1OCCN1C(=O)[C@H]1[C@H](c2ccc(Cl)cc2)C(c2cccc(Cl)c2)=NN1c1ccc(Br)cc1`, the Potency is 8.91 µM (active).

In the case of `O=C(/C=C/Nc1ccccc1)c1cnc(-c2ccccc2)s1`, the Potency was 12.6 µM (active).

For the compound `COc1cc2nc(SCc3ccc(F)cc3)n3nc(CCn4c(C)nc5ccccc54)nc3c2cc1OC`, the max response, negative = inhibition is -7.57%.

In the case of `Cc1cccc(-c2nc(SCc3ccc(Br)cc3)n3[nH]c(=O)cc3n2)c1`, the max response, negative = inhibition was -2.63%.

Regarding `COc1ccccc1C(=O)OCc1cc(=O)n2nc(-c3cccs3)sc2n1`, the max response, negative = inhibition is -3.73%.

For the compound `CCC(=O)N1CCc2cc(CNS(=O)(=O)c3ccc(Br)s3)ccc21`, the max response, negative = inhibition is -2.98%.

With `CC(C)CC(=O)Nc1cc(C(F)(F)F)ccc1N1CCOCC1`, the max response, negative = inhibition is -0.397%.

Take `Cc1nnc(NCc2ccccc2)c2c1nnn2Cc1ccc(F)cc1`: the max response, negative = inhibition is 10.1%.

`Cc1cn(C)c(CC(=O)NCc2ccccc2)c1C(=O)O`: the max response, negative = inhibition is -3.27%.

Consider `CCc1nnc(NC(=O)CSc2nc3c(c(=O)n2-c2ccccc2OC)SCC3)s1`, for which the Potency was 12.6 µM (active).

Take `COc1ccc(CCNc2ncnc3onc(-c4ccc(Cl)cc4)c23)c(OC)c1`: the max response, negative = inhibition was -2.97%.

With `COc1ccc(C2CC(c3cccs3)=Nc3ccccc3S2)cc1OC` (centres undefined), the max response, negative = inhibition was 13.4%.

As for `CCC(=O)N1CCc2cc(S(=O)(=O)NC(C(=O)Nc3ccc(C(C)=O)cc3)C(C)C)ccc21` (centres undefined), the max response, negative = inhibition was -5.8%.

Consider `COc1cccc(NC(=O)N2CCN(C(=O)c3nsc4ccccc34)CC2)c1`, for which the max response, negative = inhibition is 16.2%.

Consider `COc1ccccc1Nc1c2c(nc3ccc(NC(=O)/C=C/c4cc(OC)c(OC)c(OC)c4)cc13)CCCC2`, for which the max response, negative = inhibition was -4.58%.

Regarding `CCCCn1c(=N)c(S(=O)(=O)c2ccccc2)cc2c(=O)n3cccc(C)c3nc21`, the max response, negative = inhibition is 14.5%.

In the case of `Cc1cccc(-n2ccnc2SCC(=O)Nc2cccc3ccccc23)c1C`, the max response, negative = inhibition was -4.61%.

On to `COc1cc(OC)c2c(-c3cccc(-c4cccc(N)c4)c3)cc(=O)oc2c1`, for which the Potency is 11.2 µM (active).
